PubChem BioAssay AID690 (Sanford-Burnham Center for Chemical Genomics, 2007)
Screen size: about 96,000 compounds; about 80 (0.08%) were called active. How the calls were made is not given here. Only a sample is shown. Entries with a potency or affinity are not part of this list. Residues, ends and D or L forms follow the SMILES beside them.

What follows are molecules tested against Alkaline phosphatase, placental type (Homo sapiens) (UniProt P05187) (assay: inhibition of human placental alkaline phosphatase – biochemical, luminescence, HTS (AID 690)). Conditions: purified PLAP, luminescent substrate; at 20 µM; stronger effect = higher value.
Sequence of Alkaline phosphatase, placental type (Homo sapiens) (P05187 whole entry, looked up): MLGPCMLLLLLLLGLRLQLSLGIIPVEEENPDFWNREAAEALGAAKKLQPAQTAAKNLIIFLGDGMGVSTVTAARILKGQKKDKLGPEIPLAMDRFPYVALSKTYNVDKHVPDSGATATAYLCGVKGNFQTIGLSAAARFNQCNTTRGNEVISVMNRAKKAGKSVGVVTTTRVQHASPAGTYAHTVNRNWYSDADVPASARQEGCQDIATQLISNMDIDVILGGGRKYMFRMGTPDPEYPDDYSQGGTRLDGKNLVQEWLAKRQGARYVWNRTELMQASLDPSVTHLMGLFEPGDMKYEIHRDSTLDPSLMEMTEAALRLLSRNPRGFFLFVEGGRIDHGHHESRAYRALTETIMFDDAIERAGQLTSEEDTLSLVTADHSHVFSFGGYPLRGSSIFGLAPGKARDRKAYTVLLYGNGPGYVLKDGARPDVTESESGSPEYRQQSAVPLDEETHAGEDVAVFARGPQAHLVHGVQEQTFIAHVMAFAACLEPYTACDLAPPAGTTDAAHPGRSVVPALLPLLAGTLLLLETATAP

inhibition, inactive:
O=C(CCCn1c(SCC(=O)NCC2CCCO2)nc2ccccc2c1=O)NCc1ccccc1 (stereo not given) -31.1%
O=C(CCCn1c(SCC(=O)NCC2CCCO2)nc2ccccc2c1=O)NCC1CCCO1 (stereo not given) -4.3%
CC(C)(C)c1nn(-c2ccccc2)c2[nH]c(=O)c(CNc3ccc4c(c3)OCCO4)cc12 -71.4%
Cc1ccc(C(=O)CN(C(=O)c2ccc(Cl)c(Cl)c2)N2C(=O)C3CCCCC3C2=O)cc1 (stereo not given) -10.4%
O=C(/C=C/NNC(=O)c1cccc(Br)c1)c1cccc(Br)c1 -55.3%
CCC(=O)Nc1cccc(C(=O)/C=C/c2ccccc2)c1 -3.5%
O=C(CCN1C(=O)c2ccccc2C1=O)NC1=NCCS1 8.9%
CC1=NOC(=O)/C1=C/c1ccc(N(C)C)cc1 -1.4%
CCOC(=O)C1=NN(c2ccccc2)C(=O)/C1=C\c1ccc(N(C)C)cc1 2.6%
Cc1ccc(C(=O)Nc2nc3ccc(S(C)(=O)=O)cc3s2)s1 1.6%
Cc1ccc(CS/C(Nc2ccccc2C)=C(\C#N)C(=O)NCc2ccco2)c(C)c1 -32.5%
CC(C)Oc1ccc(CNC(=O)CC(c2ccccc2)c2cc(Cl)ccc2O)cc1 (stereo not given) -26.3%
CCc1c(C#N)c(N)nc(SCC(=O)OCc2ccccc2)c1C#N 14.4%
COC(=O)CSc1nsc(SCC(=O)OC)c1C#N 13.1%
c1ccc(SCCc2ccncc2)cc1 -3.2%
O=C(O)CSCc1ccc(Cl)cc1 -5.7%
c1ccc2c(CSCCc3ccncc3)cccc2c1 -15.7%
CS(=O)(=O)NCCSCc1ccc(Cl)cc1 -9.2%
CCn1c(C)c(C(C)=O)c(N2CCN(c3ccccc3)CC2)nc1=S -3.4%
O=C(NCc1ccc2c(c1)OCO2)C1CCCN(S(=O)(=O)c2cccc3nonc23)C1 (stereo not given) -13.3%
O=C1N2CCSC2=NC1(Nc1ccccn1)C(F)(F)F (stereo not given) 2%
CCC(CC)NC(=O)Cc1ccccc1[N+](=O)[O-] -5.8%
COc1ccc(CNC(=O)c2ccccc2[N+](=O)[O-])cc1 -9.5%
Cc1ccc(N(CC(=O)NCc2ccncc2)S(C)(=O)=O)cc1Cl -7%
O=C(CSc1nnc(Cn2nnc3ccccc32)o1)N(Cc1ccc(F)cc1)c1ccccc1 2.6%
CCSc1nc2c(cnn2-c2ccc(C)c(C)c2)c(=O)[nH]1 -20.6%
CCOC(=O)CN1C(=O)S/C(=C/c2ccc(N3CCCCC3)o2)C1=O -4.2%
COC(=O)CN1C(=O)S/C(=C/c2ccc(N3CCCCC3)o2)C1=O -25.9%
CCO/C=C1/C(=O)N(CC)c2ccccc21 4.3%
O=C(OCC(O)CN1CCCCC1)C12CC3CC(CC(C3)C1)C2 (stereo not given) -58.5%
COC(=O)C(CC(C)C)NC(=O)C(N)Cc1ccccc1 (stereo not drawn) (H-Phe-Leu-OMe; configuration not given here) -5.6%
COC(=O)C(N)Cc1ccc(O)cc1 (stereo not given) 18.8%
O=C(CC(NC(=O)c1ccccc1Cl)c1ccccc1)Nc1ccc2c(c1)OCO2 (stereo not given) 2.4%
Cc1cccc(NC(=O)C2c3ccccc3C(=O)N3CCc4ccccc4C23)n1 (stereo not given) 2.2%
COc1cc(/C=C(/C(=O)c2cccs2)c2nc3ccccc3[nH]2)ccc1O 33.6%
O=C(/C(=C/c1ccc(Cl)cc1)c1nc2ccccc2[nH]1)c1cccs1 -30.3%
COc1cc(CNCCc2ccc(F)cc2)ccc1OCc1ccc(Cl)nc1 -50.6%
O=C(N1CCOCC1)C12CC3CC(C1)CC(c1ccccc1)(C3)C2 -20.7%
CCSC1=N/C(=C\c2ccc(C(=O)O)cc2)C(=O)S1 11.5%
CSC1=N/C(=C\c2ccc(C)cc2)C(=O)S1 1.7%
Cn1nc([N+](=O)[O-])nc1N1CCN(c2ccc(F)cc2)CC1 20.5%
CCOC(=O)N1CCC(NC(=O)C(CC(C)C)NC(=O)C2CCC(C)CC2)CC1 (stereo not given) -63.6%
CCN(CC)C(=O)Cn1c(=O)n(-c2ccccc2)c(=O)n1CC(=O)N(CC)CC 8.2%
COC(=O)c1cn[nH]c1NC(=S)Nc1ccc(C)cc1Cl -10%
COC(=O)c1cn[nH]c1NC(=S)Nc1ccc(Cl)c(Cl)c1 -146%
CN(C)S(=O)(=O)c1cccc(C(=O)Nc2cc(Cl)cc(Cl)c2)c1 -58.5%
Cc1noc(C)c1COC(=O)COc1ccc2c(C)cc(=O)oc2c1 8.3%
CCOC(=O)/C(C#N)=C1/C=Cc2ccccc2N1CC 3.8%
CCN1C(=C2C(=O)c3ccccc3C2=O)C=Cc2ccccc21 46.7%
CCOc1ccc(CSC(=N)N)cc1[N+](=O)[O-] -79.6%
CCCCCOc1ccc(CSC(=N)N)cc1[N+](=O)[O-] 34.2%
CCN1/C(=C/C(=O)c2ccco2)Sc2ccccc21 -0.2%
CCN1/C(=C2\OC(=S)N(C)C2=O)Sc2ccccc21 13.9%
CCN(CC)S(=O)(=O)c1ccc(C(=O)Nc2cc(C)cc(C)c2)cc1 6%
Cc1ccc2nc(SCC(=O)Nc3ccc4c(c3)OCCO4)[nH]c2c1 -75.7%
